Source: article doi:10.1101/2024.03.05.583629

target: pT7_6His-AlfaTag-HOXD13 (human, UniProt P35453 263-343); test: PADIT-seq; details: dsDNA, one strand shown
Sequence (P35453 263-343): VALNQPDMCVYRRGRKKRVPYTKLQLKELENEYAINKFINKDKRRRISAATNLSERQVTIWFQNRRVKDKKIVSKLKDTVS

Sequence	binding signal
CTCGAGGATATCAAGATCTGGCCTCGGCGGGGTAAAAGGAACCTCTAGCTAGCCGACTCACTATAGGGATAATCGCCCTGAGCAAAGACC	-0.462 ± 0.0883 log2FC
CTCGAGGATATCAAGATCTGGCCTCGGCACCTTAAAAGGAACCTCTAGCTAGCCGACTCACTATAGGGATAATCGCCCTGAGCAAAGACC	0.52 ± 0.102 log2FC
CTCGAGGATATCAAGATCTGGCCTCGGCTTTTTACATGGAACCTCTAGCTAGCCGACTCACTATAGGGATAATCGCCCTGAGCAAAGACC	2.12 ± 0.0858 log2FC
CTCGAGGATATCAAGATCTGGCCTCGGCCTTTTAGTTGGAACCTCTAGCTAGCCGACTCACTATAGGGATAATCGCCCTGAGCAAAGACC	0.113 ± 0.0927 log2FC
CTCGAGGATATCAAGATCTGGCCTCGGCCACCTAAAAGGAACCTCTAGCTAGCCGACTCACTATAGGGATAATCGCCCTGAGCAAAGACC	-0.327 ± 0.133 log2FC
CTCGAGGATATCAAGATCTGGCCTCGGCCTAATAAAAGGAACCTCTAGCTAGCCGACTCACTATAGGGATAATCGCCCTGAGCAAAGACC	3.06 ± 0.0911 log2FC
CTCGAGGATATCAAGATCTGGCCTCGGCCTTCCACGCGGAACCTCTAGCTAGCCGACTCACTATAGGGATAATCGCCCTGAGCAAAGACC	-1.1 ± 0.121 log2FC
CTCGAGGATATCAAGATCTGGCCTCGGCTTTTTATGAGGAACCTCTAGCTAGCCGACTCACTATAGGGATAATCGCCCTGAGCAAAGACC	3.46 ± 0.0792 log2FC
CTCGAGGATATCAAGATCTGGCCTCGGCGTTTTATCCGGAACCTCTAGCTAGCCGACTCACTATAGGGATAATCGCCCTGAGCAAAGACC	1 ± 0.0994 log2FC
CTCGAGGATATCAAGATCTGGCCTCGGCATTTTATCGGGAACCTCTAGCTAGCCGACTCACTATAGGGATAATCGCCCTGAGCAAAGACC	1.85 ± 0.0758 log2FC
CTCGAGGATATCAAGATCTGGCCTCGGCTTTTTACTTGGAACCTCTAGCTAGCCGACTCACTATAGGGATAATCGCCCTGAGCAAAGACC	1.32 ± 0.0895 log2FC
CTCGAGGATATCAAGATCTGGCCTCGGCTTGATAAAAGGAACCTCTAGCTAGCCGACTCACTATAGGGATAATCGCCCTGAGCAAAGACC	0.619 ± 0.0899 log2FC
CTCGAGGATATCAAGATCTGGCCTCGGCAACTTAAAAGGAACCTCTAGCTAGCCGACTCACTATAGGGATAATCGCCCTGAGCAAAGACC	0.617 ± 0.0872 log2FC
